Measurements reported in PubChem BioAssay AID1347417 (National Center for Advancing Translational Sciences (NCATS), 2020).
The whole screen tested about 120,000 compounds, of which about 5,300 (4.4%) were called active. Inconclusive results (about 22%) are left out. The full list was thinned out, with actives kept by preference. Unmarked numbers belong to inactive results. Calls follow the shape of the dose curve; as a rule, active = well fitted inhibition curve with a large enough effect; inconclusive = small, poorly fitted or top-dose-only effect; inactive = no such curve, though single readings can be large or run the other way.

assay: qHTS Primary assay for Inhibitors of Plasmodium falciparum Dd2 growth in vitro; also: nearly all actives have a fitted effect of over 65% in size;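 as to activity, negative = inhibition: plate controls were DMSO vehicle for no effect and reference drug for full effect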; conditions: P. falciparum Dd2 growth, SYBR Green, 72 h; series mostly up to 28.9 µM; activity, negative = inhibition: at the top concentration
In short: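 Infected erythrocytes (Dd2, 0.3% parasitemia, 2.5% hematocrit final) are added to compound in RPMI-1640/Albumax II medium, grown 72 h at 37C in low oxygen, then lysed with saponin/Triton-X containing SYBR Green and read by fluorescence.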
Potency is read from the fitted curve at half-maximal effect.

Structure (SMILES)	activity, negative = inhibition	Potency	outcome
Cc1ccc(CN2CCCC23Cc2ccccc2CNC3=O)cc1C (centres undefined)	-14%		
Cc1cccc(C)c1CN1CCC2(CC1)Cc1ccccc1CNC2=O	-3.2%		
COc1ccccc1OC1(C(=O)O)CCN(C(=O)CC2CC2)CC1	-8.58%		
NC(=O)c1cccc(-c2ccc3c(n2)CN(Cc2ccc(C(F)(F)F)cc2)C(=O)CO3)c1	-1.99%		
CCOc1ccccc1C(=O)N[C@@H]1CN(c2ncccn2)C[C@H]1CO	-15.4%		
O=C1CCNCCCOCCN1	15.7%		
Fc1ccc(NC2CCCN(Cc3ccc(C#Cc4cncnc4)cc3)C2)cc1F (centres undefined)			inactive
O=C(CN1C(=O)C(c2ccccc2)=NC12CCCC2)N1CCN(c2ccccc2)CC1	32.9%		
COCCNC(=O)C1c2ccccc2C(=O)N(C2CCCC2)C12CCCCC2 (centres undefined)	-4.12%		
Cc1ccc(C(=O)N2CCc3cc(CNC(=O)c4ccc(Br)cc4)ccc32)cc1			inactive
CCC(CC)NC(=O)C1Cn2cccc2C(=O)N1 (centres undefined)	28.6%		
CC1CCCN(Cc2c(O)ccc3c(=O)c(Oc4ccc(C(C)(C)C)cc4)c(C(F)(F)F)oc23)C1 (centres undefined)		0.316 µM (active)	
CCC(=O)N1CCc2c(sc3ncnc(NCc4cccnc4)c23)C1	-11.2%		
COc1cccc(NC(=O)C(=O)NCC(c2ccc3c(c2)OCO3)N2CCN(C)CC2)c1 (centres undefined)		7.94 µM (active)	
COc1cccc(CN2CCc3c(cc(C(=O)NCCN4CCCCC4)n3C)C2)c1		3.98 µM (active)	
c1cncc(CNc2cc(-c3cnc4ccccc4n3)c3cc[nH]c3n2)c1		3.98 µM (active)	
Cc1nn(-c2ccccc2)c(C)c1CN1CCCC12Cc1ccccc1CNC2=O (centres undefined)		2.24 µM (active)	
CCOC(=O)c1scc(-c2ccc(C)cc2)c1S(=O)(=O)Nc1cc(C)ccc1C			inactive
CN(C)C[C@@H]1CN(C)C[C@H]1NC(=O)c1cc2ccccc2[nH]1	3.28%		
Cc1ccc(CCNC(=O)c2ccc3c(c2)nc2n3CCC(C)C2)cc1 (centres undefined)	9.74%		
CCn1cc(-c2ccc(OC)cc2)cc1C(=O)N1CCC(C)CC1	-7.32%		
OCc1cccc(-c2cc(C3=CCOCC3)c3cncn3c2)c1	-13.5% [at 44.1 µM]		
CCc1ccc(C(=O)N2CCC(c3n[nH]c(=O)n3Cc3ccc(OC)cc3)CC2)cc1	-0.555%		
CC1CCCN(c2cc3c(cc2F)c(=O)c(S(=O)(=O)c2cccc(Cl)c2)cn3Cc2ccccc2)C1 (centres undefined)			inactive

Structure (SMILES)	activity, negative = inhibition	Potency	outcome
COc1ccccc1CN1CCC(CNC(=O)c2cnn(-c3cccc(Cl)c3)c2C2CCN(C(=O)OC(C)(C)C)CC2)CC1		1.41 µM (active)	
CC1=C[C@@H](CNS(C)(=O)=O)[C@H](C(C)C)C[C@H]1Cc1nc2ccccc2[nH]1	-20.9% [at 44.1 µM]		
Cc1noc2c(-c3cccc(CO)c3)cc(-c3ccccc3)nc12	14.6% [at 44.1 µM]		
CC(=O)NCC(=O)N1Cc2ccccc2CC2(CCCN2Cc2cccnc2)C1 (centres undefined)			inactive
O=C(NCc1ccncc1)C1CN(S(=O)(=O)c2cccnc2)CC12CCOCC2 (centres undefined)	16.7%		
COCCOCC(=O)N1CCC2(CC1)NCCc1c2[nH]c2ccccc12			inactive
COCCN1C(=O)CC[C@]2(C(=O)NCc3cccs3)CCCC[C@@H]12	-7.18%		
O=C1CC(c2noc(-c3ccc(F)c(Cl)c3)n2)CN1c1ccc(F)cc1 (centres undefined)	28.5%		
Cc1ccc(-n2cnc3cc(C(=O)NCCC4=CCCCC4)ccc32)cc1Cl	-1.01%		
COCCN1C(=O)c2cccn2CC1CNS(=O)(=O)c1c(C)noc1C (centres undefined)	-0.664%		
c1ccc(CN2CCNc3cc(NCc4cccnc4)ncc3C2)cc1			inactive [at 44.1 µM]
COCC(=O)NC1CCN(c2ccc(C)cc2)C1=O (centres undefined)	-4.4%		
Cc1cnc(C)c(N2CCN(C(=O)[C@H]3CC[C@@H](N)C3)CC2)n1	-12.3%		
CCn1cc(C(=O)N2CCN(c3cc(Cl)ccc3C)CC2)c(=O)c2cc(S(=O)(=O)N3CCCC3)ccc21	1.19%		
Cn1cc(-c2cc(-c3cccnc3)c3cncn3c2)cn1	-7.39% [at 44.1 µM]		
COCCNC(=O)C[C@@H]1C[C@H]2O[C@H](CNC(=O)Nc3cccc(Cl)c3)[C@@H](O)[C@H]2O1	20.7% [at 44.1 µM]		
COc1ccc(CNC(=O)N2CCCCC2c2noc(COCC3CC3)n2)cc1 (centres undefined)	-6.85%		
CCc1cccc(NC(=O)c2cnc(N3CCOCC3)c3ccccc23)c1	-1.56%		
CNC(=O)[C@H]1C[C@H](Oc2ccccc2)CN1C(=O)c1ccccc1			inactive
COCC(=O)Nc1ccc([C@@H](O)[C@H]2COCC(=O)N2Cc2ccc(C(F)(F)F)cc2)cc1		12.6 µM (active)	
FC(F)(F)c1cccc(-c2cc(C3=CCOCC3)c3cncn3c2)c1		14.1 µM (active)	
Cc1noc(C)c1C(=O)N1CCCC(CCc2ccc(F)cc2F)C1 (centres undefined)	-8.48%		
COc1ccc(-c2nc(Cn3c(=O)cc(C)c4c(C)nn(-c5ccccc5)c43)c(C)o2)c(OC)c1	25.9%		
CCC(CC)C(=O)N1CCC(N2CCCC(C(=O)NCc3ccccc3)C2)CC1 (centres undefined)		10 µM (active)	

Structure (SMILES)	activity, negative = inhibition	Potency	outcome
c1cc(-c2ccsc2)n2nc(C3CCCO3)nc2n1 (centres undefined)	-9.94%		
CN1CCC2(C1)CN(CC1CCOCC1)c1ccc(C(=O)NCCCn3ccnc3)cc12 (centres undefined)			inactive [at 44.1 µM]
Cc1noc(C)c1-c1cc(-c2cncnc2)cn2cncc12	-3.21% [at 44.1 µM]		
Cc1ccc(Cl)cc1NC(=O)CN1C(=O)NC2(CCC(C)CC2)C1=O (centres undefined)			inactive
Cc1ccc(CNC(=O)N2CCCOCCNC(=O)[C@@H]3CCC[C@@H]32)cc1	48.5%		
CCN(CCCNC(=O)c1cc2c(=O)n(CC)c3ccccc3c2s1)Cc1ccccc1		4.47 µM (active)	
COc1ccc(Nc2cc3c(nc2-c2ccccc2)nc(C(=O)NCCN(C)C)n3C)cn1	-23.9%		
O=C(NCCc1cn[nH]c1)[C@H]1CCC[C@@H](O)C1	2.37%		
CN1C(=O)c2cccn2CC1C(=O)NC1CCN(Cc2ccccc2)CC1 (centres undefined)	-6.66%		
CCCC1c2nccn2CCCN1C(=O)c1ccc(OC)nc1 (centres undefined)	11.3%		
CC(C)(C)OC(=O)N1CCC(c2c(C(=O)NCCc3ccsc3)cnn2-c2ccc(F)cc2F)CC1		8.91 µM (active)	
CCOc1ccccc1CNC(=O)C1CCCN(S(=O)(=O)c2ccc3c(ccn3C)c2)C1 (centres undefined)	-28.2%		
CC(C)c1nccn1CCCNc1nc(-c2ccncc2)nc2c1cnn2C		12.6 µM (active)	
COCCN1CC[C@H]2CN(C(=O)Cc3ccc(OC)cc3)CC[C@H]2CC1=O	10.6% [at 44.1 µM]		
NCC(=O)N1Cc2ccccc2CC2(CCCCN2CC2CCOCC2)C1 (centres undefined)	-17.2%		
CCCNC(=O)CCC1CCN(C(=O)c2ccc(C)cc2)CC1	-8.5%		
O=C(NCC1(COc2ccc(C(F)(F)F)cn2)C[C@@H](O)[C@@H](O)C1)c1ccc(F)cc1 (some centres undefined)	-12.3%		
CN(C)c1ccc(NC(=O)Cn2nc3n(c2=O)CCCCC3)cc1			inactive
Cc1ccc(OCCSc2nc3ccc(NC(=O)COc4ccc(C)cc4)cc3s2)cc1	5.02%		
O=C([C@@H]1C[C@H](Oc2ccccc2)CN1C(=O)NC1CCCCC1)N1CCCC1	-1.4%		
COCCC(=O)NCCC1CCN(C(=O)Nc2ccccc2F)CC1	1.23%		
CCC[S+](=O)([O-])NC1CCN(C(=O)N2CC3CC(C2)[C@H]2CCCC(=O)N2C3)CC1 (some centres undefined)	-12.6%		
CC1(C)[C@H](Cc2cc(-c3ccccc3)on2)C[C@@H]1NS(C)(=O)=O			inactive [at 44.1 µM]
CC1=C[C@@H](CC#N)[C@H](C(C)C)C[C@H]1CC(=O)N1CCN(C)CC1	-5.72% [at 44.1 µM]		

Structure (SMILES)	activity, negative = inhibition	Potency	outcome
COc1ccc([C@H]2C[C@@H](O)[C@@H](O)[C@@H]2NC(=O)c2ccccc2)cc1			inactive
CCOC(=O)c1c(C)[nH]c(C)c1S(=O)(=O)N(C)CC(=O)N1CCN(c2ccccc2)CC1			inactive
COC(=O)c1ccc(NC(=O)CCc2c(C)nc3c(c(C)nn3-c3ccc(C)cc3)c2C)cc1		6.31 µM (active)	
Cc1c(C(=O)N2CCn3nc(C(O)CO)cc3C2)sc2ccccc12 (centres undefined)	-5.26%		
CC(=O)c1c(C)n(S(=O)(=O)c2ccc(Cl)cc2)c2ccc(NS(=O)(=O)c3ccc(Cl)cc3)cc12		11.2 µM (active)	
COC(=O)c1cccc(NC(=O)N2CCC3(CCC(=O)N(Cc4ccccc4)CC3)CC2)c1	-19.1%		
O=C(NC1CCN(c2cc(-c3ccc(Cl)cc3)[nH]n2)CC1)c1ccccc1F	-19.1%		
COc1ccc(-c2nc(C(C)C)nc3c2CN(C(=O)c2ccccc2F)CC3)cc1	-24.9%		
CC1=C[C@@H](CN(CC2CC2)CC2CC2)[C@H](C(C)C)C[C@H]1Cc1nc2c(C)cccc2[nH]1		7.08 µM (active)	
Cc1nc(-c2c3n(c(=O)n(Cc4ccc(Br)cc4)c2=O)CCCCC3)no1	-2.97%		
O=c1[nH]c(C2CCCN(Cc3ccccn3)C2)nn1-c1ccc(Cl)cc1 (centres undefined)		1.41 µM (active)	
O=C(C[C@@H]1CCNC[C@@H]1Cc1cc(COc2ccccc2)on1)NCc1ccco1			inactive
O=C(c1ccco1)N1CCC2(CC1)CC(N(Cc1ccccc1)C1CC1)CCO2 (centres undefined)		4.47 µM (active)	
C=C(C)CN(CC)C(=O)c1c(C)oc2c1CN(Cc1cccc(F)c1)CC2		8.91 µM (active)	
CCn1cc(CN2C[C@@H](COC)[C@H](c3nc(COC)no3)C2)cn1	33.5%		
O=C(c1ccccc1)N1Cc2ccccc2CC2(CCCN2CC2CCNC2)C1 (centres undefined)	-21.9%		
O=C(CCc1conc1-c1ccccc1F)NCc1cccc(C(F)(F)F)c1	-8.13%		
Cc1ccsc1-c1[nH]nc2ncc(-c3ccccc3O)nc12			inactive [at 44.1 µM]
Cc1cc2nc3n(c(=O)c2n1CC(=O)NCc1ccc(F)cc1)CCCCC3			inactive; activator; fitted 0.5012 uM
COc1ccc(-c2nc(C(C)C)nc3c2CCN([S+](=O)([O-])c2cccc(C(F)(F)F)c2)CC3)cc1		7.08 µM (active)	
NC(=O)c1ccc(NC(=O)C2CC(=O)N(c3n[nH]c4cccc(F)c34)C2)cc1 (centres undefined)	10.2%		
CC(C)C(=O)N1CCC(OC2CCN(Cc3ccccc3)CC2)CC1	-28.6%		
